Results reported in ChEMBL document CHEMBL3988442, “University of Dundee, Small-Polar-MMV Screening Library” (2021).
For part of these data: Measured potencies and affinities stand elsewhere.

Columns and labels:
Parameters in all cases: scale not given: direction of the effect not stated beside the values
[1] = target: Protein translocase subunit SecA (Escherichia coli (strain K12)) (UniProt P10408); experiment: Assay to Identify E. coli SecA ATPase Inhibitors; type: functional; settings: 30 µM
Sequence of Protein translocase subunit SecA (Escherichia coli (strain K12)) (P10408 whole entry): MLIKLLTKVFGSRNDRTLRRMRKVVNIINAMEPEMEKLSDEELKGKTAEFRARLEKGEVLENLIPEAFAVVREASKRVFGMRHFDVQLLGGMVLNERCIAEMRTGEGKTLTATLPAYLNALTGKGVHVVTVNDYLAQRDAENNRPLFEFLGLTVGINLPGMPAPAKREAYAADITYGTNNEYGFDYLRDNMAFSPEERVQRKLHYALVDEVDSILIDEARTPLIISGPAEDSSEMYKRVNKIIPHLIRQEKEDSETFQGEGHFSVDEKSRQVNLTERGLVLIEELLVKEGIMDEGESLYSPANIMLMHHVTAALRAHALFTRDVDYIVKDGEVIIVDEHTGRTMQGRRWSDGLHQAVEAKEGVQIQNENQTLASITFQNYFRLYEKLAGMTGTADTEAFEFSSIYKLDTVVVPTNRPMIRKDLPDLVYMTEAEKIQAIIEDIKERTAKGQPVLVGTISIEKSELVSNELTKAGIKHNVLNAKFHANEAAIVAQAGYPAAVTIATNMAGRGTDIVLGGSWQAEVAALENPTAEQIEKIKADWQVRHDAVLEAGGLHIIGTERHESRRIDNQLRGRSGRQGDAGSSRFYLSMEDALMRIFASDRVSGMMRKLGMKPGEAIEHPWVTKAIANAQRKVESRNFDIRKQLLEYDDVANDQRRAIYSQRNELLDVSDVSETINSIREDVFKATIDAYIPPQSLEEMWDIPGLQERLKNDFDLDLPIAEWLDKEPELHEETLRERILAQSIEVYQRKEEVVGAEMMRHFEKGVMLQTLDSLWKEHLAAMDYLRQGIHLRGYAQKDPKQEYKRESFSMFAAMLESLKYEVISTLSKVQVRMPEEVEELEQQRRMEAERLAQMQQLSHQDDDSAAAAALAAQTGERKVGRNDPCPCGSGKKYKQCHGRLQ

[2] = target: T1, Ubiquitin-activating enzyme e1, putative (Leishmania donovani (strain BPK282A1)) (UniProt E9BSI1); experiment: Leishmania donovani Ubiquitin Activating Enzyme (LdE1); type: functional; settings: 30 µM
T1 sequence (whole entry): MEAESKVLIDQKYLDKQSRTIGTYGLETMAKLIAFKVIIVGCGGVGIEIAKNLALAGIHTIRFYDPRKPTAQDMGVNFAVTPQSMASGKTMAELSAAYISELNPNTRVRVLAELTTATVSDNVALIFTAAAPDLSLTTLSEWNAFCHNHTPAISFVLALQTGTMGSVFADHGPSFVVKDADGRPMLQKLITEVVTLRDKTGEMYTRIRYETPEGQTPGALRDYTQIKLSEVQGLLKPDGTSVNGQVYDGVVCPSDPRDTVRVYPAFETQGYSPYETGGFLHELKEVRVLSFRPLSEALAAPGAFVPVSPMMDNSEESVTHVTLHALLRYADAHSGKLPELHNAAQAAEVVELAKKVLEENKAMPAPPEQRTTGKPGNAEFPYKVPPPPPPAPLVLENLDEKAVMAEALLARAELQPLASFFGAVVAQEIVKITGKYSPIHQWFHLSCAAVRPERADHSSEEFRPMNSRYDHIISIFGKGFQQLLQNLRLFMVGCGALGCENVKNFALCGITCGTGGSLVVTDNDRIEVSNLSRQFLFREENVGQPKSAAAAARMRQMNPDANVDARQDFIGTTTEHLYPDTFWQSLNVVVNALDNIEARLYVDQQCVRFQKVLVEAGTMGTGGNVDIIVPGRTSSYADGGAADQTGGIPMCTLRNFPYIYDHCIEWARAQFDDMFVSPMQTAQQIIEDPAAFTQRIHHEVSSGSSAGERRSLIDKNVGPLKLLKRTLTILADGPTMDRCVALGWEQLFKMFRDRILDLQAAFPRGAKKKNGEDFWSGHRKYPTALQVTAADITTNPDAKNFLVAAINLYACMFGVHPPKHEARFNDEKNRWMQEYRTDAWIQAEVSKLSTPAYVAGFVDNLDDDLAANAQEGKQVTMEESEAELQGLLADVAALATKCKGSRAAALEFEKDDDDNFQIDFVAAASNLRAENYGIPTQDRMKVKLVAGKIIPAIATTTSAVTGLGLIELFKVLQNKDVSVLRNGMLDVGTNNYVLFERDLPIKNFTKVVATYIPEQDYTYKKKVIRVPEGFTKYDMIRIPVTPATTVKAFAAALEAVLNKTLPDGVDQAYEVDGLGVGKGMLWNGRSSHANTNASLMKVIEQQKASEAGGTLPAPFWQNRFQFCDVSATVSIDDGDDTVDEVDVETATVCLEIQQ

[3] = target: Sialic acid-binding Ig-like lectin 9 (Homo sapiens) (UniProt Q9Y336); experiment: Hs-Siglec9 ALPHAscreen SOP 20170721; settings: 10 µM
Sequence of Sialic acid-binding Ig-like lectin 9 (Homo sapiens) (Q9Y336 whole entry): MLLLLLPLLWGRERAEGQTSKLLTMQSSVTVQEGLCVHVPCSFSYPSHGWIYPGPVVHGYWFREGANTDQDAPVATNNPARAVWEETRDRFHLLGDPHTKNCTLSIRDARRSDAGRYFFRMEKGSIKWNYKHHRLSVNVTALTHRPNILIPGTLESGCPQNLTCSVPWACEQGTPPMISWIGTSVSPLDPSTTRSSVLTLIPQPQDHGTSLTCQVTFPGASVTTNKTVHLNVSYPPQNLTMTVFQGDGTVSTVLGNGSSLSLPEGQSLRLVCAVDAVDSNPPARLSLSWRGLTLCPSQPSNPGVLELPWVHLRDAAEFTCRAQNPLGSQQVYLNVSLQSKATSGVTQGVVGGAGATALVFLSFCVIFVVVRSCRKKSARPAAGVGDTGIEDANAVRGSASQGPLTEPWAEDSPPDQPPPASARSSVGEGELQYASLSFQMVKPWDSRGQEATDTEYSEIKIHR

[4] = tested on: Trypanosoma cruzi; experiment: Trypanosoma cruzi phosphomannomutase and mannose-1-phosphate guanylyltransferase assay; type: functional; settings: 10 µM
[5] = target: T2, Arginase-2, mitochondrial (Homo sapiens) (UniProt P78540); experiment: in vitro enzyme assay to detect the production of urea directly proportional to the activity of Arginase II; type: functional; settings: 33.3 µM; further: in the data most compounds retested in dose-response had high values
T2 sequence (whole entry): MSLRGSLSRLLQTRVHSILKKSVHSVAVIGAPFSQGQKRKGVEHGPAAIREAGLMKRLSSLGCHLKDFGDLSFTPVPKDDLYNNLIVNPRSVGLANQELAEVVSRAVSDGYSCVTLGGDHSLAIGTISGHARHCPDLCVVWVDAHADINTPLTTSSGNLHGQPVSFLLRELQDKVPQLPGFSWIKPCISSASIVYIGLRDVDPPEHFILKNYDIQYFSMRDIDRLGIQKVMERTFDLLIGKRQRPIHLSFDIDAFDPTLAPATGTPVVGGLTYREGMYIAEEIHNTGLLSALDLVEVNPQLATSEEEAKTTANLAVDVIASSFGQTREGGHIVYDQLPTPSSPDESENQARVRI

[6] = target: T3, Proteasome subunit beta (Trypanosoma cruzi) (UniProt O96673); experiment: Trypanosoma cruzi proteasome chymotrypsin-like activity (TcProtChymo) assay.; further: in the data most compounds retested in dose-response had high values; type: functional; settings: 9.37 µM
T3 sequence (whole entry): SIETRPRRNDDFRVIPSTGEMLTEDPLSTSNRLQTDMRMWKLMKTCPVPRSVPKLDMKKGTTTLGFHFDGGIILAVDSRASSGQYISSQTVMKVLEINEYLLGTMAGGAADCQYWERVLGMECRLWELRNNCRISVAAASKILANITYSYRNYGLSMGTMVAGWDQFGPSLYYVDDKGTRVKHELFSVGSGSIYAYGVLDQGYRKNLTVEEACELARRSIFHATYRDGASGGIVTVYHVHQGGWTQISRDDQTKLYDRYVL

[7] = species: Homo sapiens; experiment: To identify inhibition of the IFN signalling (Jak-Stat) pathway via expression of an eGFP reporter gene under the control of an IFN-stimulated response element (ISRE) containing MxA promoter.; type: functional; settings: 30 µM
[8] = target: T4, Tyrosyl-tRNA synthetase, putative (Trypanosoma cruzi (strain CL Brener)) (UniProt Q4DSP6); experiment: Trypanosoma cruzi tyrosyl tRNA synthetase (TcYRS) _High Tyrosine SOP; type: functional; settings: 30 µM; further: in the data most compounds retested in dose-response had high values
T4 sequence (whole entry): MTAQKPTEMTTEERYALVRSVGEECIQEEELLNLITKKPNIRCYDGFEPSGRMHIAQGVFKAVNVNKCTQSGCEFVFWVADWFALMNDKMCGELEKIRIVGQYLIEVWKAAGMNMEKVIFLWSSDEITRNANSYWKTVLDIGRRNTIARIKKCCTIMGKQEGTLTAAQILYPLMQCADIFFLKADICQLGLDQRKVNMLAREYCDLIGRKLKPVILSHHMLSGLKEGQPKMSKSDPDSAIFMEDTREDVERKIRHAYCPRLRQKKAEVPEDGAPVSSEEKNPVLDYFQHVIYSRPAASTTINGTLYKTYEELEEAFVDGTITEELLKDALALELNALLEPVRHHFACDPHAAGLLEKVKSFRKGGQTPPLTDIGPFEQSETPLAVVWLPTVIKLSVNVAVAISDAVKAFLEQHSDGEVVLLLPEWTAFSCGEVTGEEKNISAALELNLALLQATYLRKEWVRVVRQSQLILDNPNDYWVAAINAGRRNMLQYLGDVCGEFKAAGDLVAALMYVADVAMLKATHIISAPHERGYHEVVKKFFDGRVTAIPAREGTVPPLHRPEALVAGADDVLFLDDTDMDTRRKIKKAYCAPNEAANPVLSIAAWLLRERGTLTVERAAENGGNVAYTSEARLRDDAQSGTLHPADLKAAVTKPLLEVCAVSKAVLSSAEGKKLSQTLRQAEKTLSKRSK

[9] = target: T4, Tyrosyl-tRNA synthetase, putative (Trypanosoma cruzi (strain CL Brener)); experiment: Trypanosoma cruzi tyrosyl tRNA synthetase (TcYRS) SOP; type: functional; settings: 30 µM
[10] = target: Chromo domain-containing protein 1 (Saccharomyces cerevisiae (strain ATCC 204508 / S288c) (Baker's yeast)) (UniProt P32657); experiment: ScCHD-1 Enzyme Inhibition Assay; type: functional; settings: 30 µM; further: in the data most compounds retested in dose-response had high values
Sequence of Chromo domain-containing protein 1 (Saccharomyces cerevisiae (strain ATCC 204508 / S288c) (Baker's yeast)) (P32657 whole entry, the tested form may be a part): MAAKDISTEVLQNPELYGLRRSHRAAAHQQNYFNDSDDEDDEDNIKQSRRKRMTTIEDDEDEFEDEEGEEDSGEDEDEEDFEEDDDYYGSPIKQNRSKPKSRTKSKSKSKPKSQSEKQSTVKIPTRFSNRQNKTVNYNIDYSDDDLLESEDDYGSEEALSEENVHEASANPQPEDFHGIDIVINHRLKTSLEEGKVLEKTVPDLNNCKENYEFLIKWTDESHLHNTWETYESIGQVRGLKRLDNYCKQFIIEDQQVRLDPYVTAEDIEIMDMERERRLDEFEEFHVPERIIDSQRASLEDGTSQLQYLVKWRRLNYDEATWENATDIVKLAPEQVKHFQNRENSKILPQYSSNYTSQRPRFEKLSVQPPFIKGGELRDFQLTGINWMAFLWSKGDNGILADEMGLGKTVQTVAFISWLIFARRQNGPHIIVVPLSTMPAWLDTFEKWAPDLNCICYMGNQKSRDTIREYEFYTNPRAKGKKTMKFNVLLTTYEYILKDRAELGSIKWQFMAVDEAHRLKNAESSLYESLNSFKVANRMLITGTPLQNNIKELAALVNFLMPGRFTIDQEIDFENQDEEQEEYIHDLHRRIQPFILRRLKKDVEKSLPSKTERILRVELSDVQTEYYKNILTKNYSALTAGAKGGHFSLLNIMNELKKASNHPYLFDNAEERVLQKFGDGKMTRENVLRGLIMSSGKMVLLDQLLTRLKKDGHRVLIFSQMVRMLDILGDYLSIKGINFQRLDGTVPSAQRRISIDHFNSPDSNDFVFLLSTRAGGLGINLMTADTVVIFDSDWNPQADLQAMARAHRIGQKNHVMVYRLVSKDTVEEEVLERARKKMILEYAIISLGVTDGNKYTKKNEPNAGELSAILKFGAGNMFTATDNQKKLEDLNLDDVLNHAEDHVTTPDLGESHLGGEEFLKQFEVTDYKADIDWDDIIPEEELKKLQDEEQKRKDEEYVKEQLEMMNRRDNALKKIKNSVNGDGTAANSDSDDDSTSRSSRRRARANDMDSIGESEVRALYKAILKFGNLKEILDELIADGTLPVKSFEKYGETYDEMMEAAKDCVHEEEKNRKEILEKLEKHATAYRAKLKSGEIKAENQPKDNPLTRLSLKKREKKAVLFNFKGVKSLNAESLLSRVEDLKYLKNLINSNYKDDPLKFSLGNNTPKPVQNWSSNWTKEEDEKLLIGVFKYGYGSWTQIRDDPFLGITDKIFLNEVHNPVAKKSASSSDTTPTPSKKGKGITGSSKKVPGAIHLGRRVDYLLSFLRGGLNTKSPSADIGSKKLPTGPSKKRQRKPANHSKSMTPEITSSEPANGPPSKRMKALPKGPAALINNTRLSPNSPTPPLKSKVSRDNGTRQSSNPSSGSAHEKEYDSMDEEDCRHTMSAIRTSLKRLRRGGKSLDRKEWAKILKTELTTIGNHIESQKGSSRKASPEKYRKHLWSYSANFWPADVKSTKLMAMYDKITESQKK

Structure (SMILES)	Percent Effect [1] [%]	Percent Effect [2] [%]	Percent Effect [3] [%]	Percent Effect [4] [%]	Percent Effect [5] [%]	Percent Effect [6] [%]	Percent Effect [7] [%]	Percent Effect [8] [%]	Percent Effect [9] [%]	Percent Effect [10] [%]
COc1ncc(C2(O)CCN(Cc3c(F)cccc3F)CC2)c(OC)n1	-3.32	9.33	-4.97	1.97	-4.87	13.3	15.3	2.12	0	-21.1
O=C(c1ccco1)N1CCC2(CC1)C(=O)NCCN2CC1CC1	-7.74	1.3	-3.06	-8.08	-4.05	15.1	8.56	1.58	-2.56	-1.19
Cc1nc(-c2ccccc2F)sc1C(=O)N1CCN(C)CC1	-7.34	2.7	4.45	-0.679	-3.85	18.5	4.62	3.72	12.2	-3.18
Cn1ccnc1CN1CCN(Cc2noc(-c3ccccc3)n2)CC1	-3.61	10.7	-0.35	-6.02	3.99	7.55	13.5	3.68	7.69	-9.67
c1cc(CN2Cc3nnn(CC4CC4)c3C(COCC3CC3)C2)co1 (stereo not given)	-5.88	3.9	10.3	9.83	-8.1	9.62	-0.188	3.68	12.8	2.41
COc1ncc(C2(O)CCN(Cc3ccccc3O)CC2)c(OC)n1	-3.88	22.7	0.188	1.58	-3.1	13.6	-5.87	6.35	20	-23.4
CCc1nc(CN2CCCN(C(=O)c3c(C)noc3C)CC2)cs1	-2.47	10.3	-1.6	0.0939	2.87	8.11	13.8	3.35	8.43	-3.62
CCc1ccsc1C(=O)N1CCN(CC(O)CC)CC1 (stereo not given)	-2.73	7.79	4.04	4.66	-3.48	0.877	-8.47	2.94	21.2	-7.9
Cc1ccc2oc(C(=O)N3CCCC(c4noc(C)n4)C3)cc2n1 (stereo not given)	-2	5.13	1.38	-3.66	4.51	3.84	11	4.31	8.43	-2.57
CN1CCN(CC2CC2)C(=O)c2cnc(N3CCCCC3)nc21	-6.28	-45.3	3.74	-1.41	-3.99	-4.83	19	-2.63	-5.13	-2.64
CC(=O)N1CCC2(CCCN(Cc3ccc(Cl)c(C(F)(F)F)c3)C2)C1 (stereo not given)	-6.95	3.9	-5.84	1.07	-1.22	1.15	-5.5	-8.95	10.3	0.22
Cc1ncsc1CCC(=O)N1CCCC[C@H](N(C)C)C1	-5.77	13.5	14.4	9.02	52.8	13.7	16.9	7.98	21.9	-3.1
